Assay results published in the supplement of paper PMC11634586.
Structures can show the parent of a compound that is named as a salt. A number with no mark means an inactive call.

What follows are compounds tested on NCI-H1688 (assay: inhibition of cell viability relative to untreated control (fraction); higher = stronger growth inhibition, active = 0.5 or more). Conditions: 30 µM; 24 h.
In short: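 Inhibition of cell viability appears as a fraction, based on viability relative to untreated cells. The assay used NCI-H1688 small cell lung cancer cells seeded in 96-well plates at 3 × 10^3 cells/well, treated one day later with a natural compound library (TargetMol) at 30 µM for 24 h at 37°C and 5% CO2. Absorbance at 450 nm with Cell Counting Kit-8 was recorded in triplicate.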

| SMILES | inhibition of cell viability |
| --- | --- |
| CC[C@H]1OC(=O)C[C@@H](O)[C@H](C)[C@@H](O[C@@H]2O[C@H](C)[C@@H](O[C@H]3C[C@@](C)(O)[C@@H](O)[C@H](C)O3)[C@H](N(C)C)[C@H]2O)[C@@H](CC=O)C[C@@H](C)C(=O)/C=C/C(C)=C/[C@@H]1CO[C@@H]1O[C@H](C)[C@@H](O)[C@@H](OC)[C@H]1OC [Tylosin] | 0.0387 |
| CC(C)[C@@H]1CC[C@@H](C)C[C@H]1O [L-Menthol] | 0.178 |
| COc1ccc(CC(=O)O)cc1OC [Homoveratrumic acid] | 0.0253 |
| CCOC(=O)C1=C[C@]2(CC)CCCN3CCc4c(n1c1ccccc41)[C@@H]32 [Vinpocetine] | -0.174 |
| CC(C)=CCC[C@](C)(O)[C@H]1CC[C@]2(C)[C@@H]1[C@H](O)C[C@@H]1[C@@]3(C)CC[C@H](O)C(C)(C)[C@@H]3CC[C@]12C [(20S)-Protopanaxadiol] | -0.0275 |
| O[C@H]1[C@H]2c3cc4c(cc3CN3CCC(=C[C@@H]1O)[C@H]23)OCO4 [Lycorine chloride] | 0.931 (active) |
| C1CCN2C[C@@H]3C[C@@H](CN4CCCC[C@@H]34)[C@H]2C1 [(-)-Sparteine sulfate pentahydrate] | 0.237 |
| N[C@@H](Cc1c[nH]c2ccc(O)cc12)C(=O)O [5-hydroxytryptophan (5-HTP)] | -0.0946 |
| OC[C@H]1O[C@@H]2O[C@H]3[C@H](O)[C@@H](O)[C@@H](O[C@H]4[C@H](O)[C@@H](O)[C@@H](O[C@H]5[C@H](O)[C@@H](O)[C@@H](O[C@H]6[C@H](O)[C@@H](O)[C@@H](O[C@H]7[C@H](O)[C@@H](O)[C@@H](O[C@H]8[C@H](O)[C@@H](O)[C@@H](O[C@H]1[C@H](O)[C@H]2O)O[C@@H]8CO)O[C@@H]7CO)O[C@@H]6CO)O[C@@H]5CO)O[C@@H]4CO)O[C@@H]3CO [Beta-Cyclodextrin] | 0.0604 |
